Measured values as given in PubChem BioAssay (NCATS).
Results filed as inconclusive are left out. A number with no mark means an inactive call. The source made the active and inactive calls.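 How the source made its calls: active means dose-dependent loss of cell ATP signal giving a full or clear fitted curve, ranked by lower potency value; inconclusive means weak partial curve or response only at the top dose; inactive means no loss of viability signal.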 Peptide text beside a SMILES is read from it.

Assay: Cell Viability - Jurkat (AID 426)
Conditions: qHTS
Excerpt: NIH Chemical Genomics Center [NCGC]
NIH Molecular Libraries Screening Centers Network [MLSCN]
National Institutes of Environmental Health Sciences [NIEHS]
National Toxicology Program [NTP]
We have developed a 1536-well cell-based assay for quantitative high throughput screening (qHTS) against a number of cell lines to determine in vitro cytotoxicity of small molecules. This particular assay uses the Jurkat cell line (Clone E6-1) which is derived from the human T cell leukemia.
NCGC Assay Protocol Summary:
The CellTiter-Glo luminescent cell viability assay (Promega) is a homogeneous method to measure the number of viable cells in culture. The end point readout of this assay is based on quantitation of intracellular ATP, an indicator of metabolic activity, using the luciferase reaction. Luciferase catalyzes the oxidation of beetle Luciferin to oxyluciferin and light in the presence of ATP. The luminescent signal is proportional to amount of ATP present.
Using the CellTiter-Glo luminescent cell viability assay, the amount of cellular ATP was measured in the Jurkat cell line with complete culture medium following compound treatment for 40 hours. The assay was performed in opaque white Kalypsys 1536-well plates. In the screen, tamoxifen and doxorubicin were used as positive controls. Library compounds were measured for their ability to cause acute toxicity in the cell line, as reflected by a decrease in intracellular ATP levels, in a concentration-dependent manner. […] AC50 values were determined from concentration-response data modeled with the standard Hill equation.
qHTS protocol for CellTiter Glo Jurkat cellular assay
[Step] [Parameter] [Value] [Description]
1. Reagent; 5 uL; 5000 Jurkat cells/well
3. Controls; 23 nL; Tamoxifen 0.34 uM to 100 uM & Doxorubicin 0.02 nM to 100 uM
4. Time; 40 hr; 37 °C incubation
5. Reagent; 5 uL; CellTiter Glo reagent
6. Time; 20 min; Room Temperature
7. Detection; Luminescence; Viewlux plate reader
Keywords: cell viability, cytotoxicity, Jurkat cell line, luminescence, NTPHTS, NTPHTS_NCGC, NIEHS, EPA, DSSTox, MLSMR, MLSCN, NIH Roadmap, qHTS, NCGC
Potency means the concentration at half of the fitted maximal effect.

Compound | Potency
CN(C)c1ccc2nc3ccc(=[N+](C)C)cc-3sc2c1 | 14.2 µM (active)
CS(=O)(=O)OCCCCOS(C)(=O)=O | > 92 µM
Cc1ccc(C)c(OCCCC(C)(C)C(=O)O)c1 | > 92 µM
NS(=O)(=O)c1cc(C(=O)O)c(NCc2ccco2)cc1Cl | > 92 µM
CC(=O)Nc1ccc(O)cc1 | > 92 µM
Nc1ccc(S(N)(=O)=O)cc1 | > 92 µM
CCCCC(CC)COC(=O)C(C#N)=C(c1ccccc1)c1ccccc1 (stereo unspecified) | > 92 µM
CCCc1cc(=O)[nH]c(=S)[nH]1 | > 92 µM
COC(=O)[C@H](Cc1ccccc1)NC(=O)[C@@H](N)CC(=O)O (H-Asp-Phe-OMe) | > 92 µM
CCc1nc(N)nc(N)c1-c1ccc(Cl)cc1 | 3.02 µM (active)
COc1c2occc2cc2ccc(=O)oc12 | > 92 µM
